Among the data in PubChem BioAssay are fold change permeability values, retold here.

Values joined by “and” are separate entries in the source; they are usually repeats but may differ in a detail not shown here. Equal entries are not always repeated. Active and inactive are the calls of the source. Cut-off read from the data, not from the text of the source: active = fold change permeability below about 0.7 or above about 1.3; inactive = in between.

This experiment can be described thus: modulators of brain endothelial barrier permeability, primary screen, cell-based, FITC-avidin fluorescence, HTS (AID 1963498). Note: test concentration not given here. Particulars: actives lie on both sides.
`O=C[C@H](Cl)[C@@H](O)[C@H](O)[C@H](O)CO`: the fold change permeability is 1.1 (inactive).

Turning to `c1ccc2c(c1)[I+]c1ccccc1-2`, the fold change permeability was 1.7 (active).

Consider `O=P1(N(CCCl)CCCl)NCCCO1` (stereo unspecified), for which the fold change permeability is 1 (inactive).

In the case of `CNCC(O)c1ccc(O)cc1` (stereo unspecified), the fold change permeability is 0.7 (active).

As to `OCc1cnc[nH]1`, the fold change permeability is 1.1 (inactive).

As for `C[N+]1(C)CCN(c2ccccc2)CC1`, the fold change permeability is 1.2 (inactive).

Regarding `CN(C(=O)Cc1ccc(Cl)c(Cl)c1)C(CN1CCCC1)c1cccc(OCC(=O)O)c1` (stereo unspecified), the fold change permeability was 1.1 (inactive).

On to `CCc1c(C(=O)C(N)=O)c2c(OCC(=O)O)cccc2n1Cc1ccccc1`, for which the fold change permeability is 1.1 (inactive).

For `CC(N)[C@H](O)c1ccc(O)c(O)c1` (stereo partly specified), the fold change permeability was 1 (inactive).

On to `O=P(O)(O)C(O)(Cc1cnc2ccccn12)P(=O)(O)O`, for which the fold change permeability is 0.8 (inactive).

Consider `Cc1ccc(S(=O)(=O)N[C@@H](CCCCN)C(=O)CCl)cc1`, for which the fold change permeability is 1.4 (active).

`COc1ccc2[nH]cc(CCN)c2c1`: the fold change permeability is 0.8 (inactive).

`Cc1nnc2n1-c1sccc1C(c1ccccc1)=NC2`: the fold change permeability was 1.1 (inactive).

Turning to `Nc1ncnc2c1ncn2[C@@H]1O[C@H](COP(=O)(O)CP(=O)(O)OP(=O)(O)O)[C@H](O)C1O` (stereo partly specified), the fold change permeability is 0.9 (inactive).

As to `CNc1ccc2oc(C[C@H]3O[C@@]4(CC[C@H]3C)O[C@H]([C@H](C)C(=O)c3ccc[nH]3)[C@H](C)C[C@H]4C)nc2c1C(=O)O`, the fold change permeability was 1.2 (inactive).

`N=C(N)c1ccc(CS(=O)(=O)F)cc1`: the fold change permeability was 1.2 (inactive).

Take `NC(N)=NOCC[C@H](N)C(=O)O`: the fold change permeability is 1 (inactive) and 0.8 (inactive).

Regarding `NCC(CC(=O)O)c1ccc(Cl)cc1` (stereo unspecified), the fold change permeability is 1.1 (inactive).

As for `CCN1CCN(C(=O)Cc2ccc(Nc3ncc(F)c(Nc4ccc(C(=O)Nc5ccccc5Cl)cc4)n3)cc2)CC1`, the fold change permeability was 1.1 (inactive).

Take `NCCc1c[nH]c2ccc(C(N)=O)cc12`: the fold change permeability is 1 (inactive).

On to `CC[C@@]1(O)C(=O)OCc2c1cc1n(c2=O)Cc2cc3ccccc3nc2-1`, for which the fold change permeability is 1.4 (active).

Consider `CC1OC1P(=O)(O)O` (stereo unspecified), for which the fold change permeability is 1.1 (inactive).

Regarding `O=[N+]([O-])c1cc(O)c(O)c([N+](=O)[O-])c1`, the fold change permeability is 1 (inactive).

For `CNCCc1c[nH]c2ccc(O)cc12`, the fold change permeability is 0.8 (inactive).

Regarding `CCn1cc(C(=O)O)c(=O)c2ccc(C)nc21`, the fold change permeability is 0.9 (inactive).

Turning to `NC(=O)COc1c(F)cc(SCCNS(=O)(=O)c2ccccc2)cc1F`, the fold change permeability is 0.9 (inactive).

Regarding `C[N+](C)(C)CC#CCOC(=O)Nc1cccc(Cl)c1`, the fold change permeability was 0.9 (inactive).

On to `NCCc1ccc(O)cc1`, for which the fold change permeability was 0.7 (active).

On to `CN[C@@H]1Cc2cccc3[nH]c(=O)n(c23)C1`, for which the fold change permeability is 0.8 (inactive).

In the case of `CC(C)NC(C)Cc1ccc(I)cc1` (stereo unspecified), the fold change permeability is 1.8 (active).

With `CC[C@@H](CO)NC(=O)[C@@H]1C=C2c3cccc4c3c(cn4C)C[C@H]2N(C)C1`, the fold change permeability is 0.7 (active).

As to `Cc1ccc2c(c1)C1(CCN(CCc3nc(-c4ccccc4)oc3C)CC1)OC(=O)N2`, the fold change permeability is 1 (inactive).

In the case of `N#CC(C#N)=Cc1ccc(O)c(O)c1`, the fold change permeability was 1.2 (inactive).

For the compound `CCCN(CCC)C1CCc2cccc(O)c2C1` (stereo unspecified), the fold change permeability is 1 (inactive).

For `COC(=O)[C@@H](N)CCCN=C(N)N[N+](=O)[O-]`, the fold change permeability is 0.9 (inactive).

Take `NC(=NCCC[C@H](N)C(=O)O)N[N+](=O)[O-]`: the fold change permeability was 1 (inactive).
